# According to the supplement of paper PMC5662767:
# Several values for one entry are separate records, joined by “and”; a condition that tells them apart may be missing. Equal values may be shown once. Where a name gives a salt, the structure may show the parent alone.
# System: Drosophila S2 cl14 SmoIP sensor cells
# Experiment: normalized SmoIP GFP fluorescence (untreated unstimulated = 0%, untreated Hh-stimulated = 100%); higher = more Smo activation sensor fluorescence
# Settings: stimulation: Hh conditioned medium (+Hh); compound concentration: 2 uM; 24 h
# 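Also: flow cytometry read-out as median GFP intensity of gated cells, compounds added 30 min before Hh-conditioned or mock medium, mock-treated cells serving as unstimulated baseline.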
row,Structure (SMILES),normalized SmoIP GFP fluorescence
1,FC(F)c1nc2ccccc2n1-c1nc(N2CCOCC2)nc(N2CCOCC2)n1,90.8%
2,Cc1ccc(Nc2nccc(N(C)c3ccc4c(C)n(C)nc4c3)n2)cc1S(N)(=O)=O [Pazopanib-Hydrochloride],117%
3,CC(C)(C)c1cc(NC(=O)Nc2ccc(-c3cn4c(n3)sc3cc(OCCN5CCOCC5)ccc34)cc2)no1,110%
4,O=C(NC(NC(=S)Nc1ccc(F)c([N+](=O)[O-])c1)C(Cl)(Cl)Cl)C(c1ccccc1)c1ccccc1 (stereo unspecified),108%
5,Nc1nc(=O)n([C@@H]2CS[C@H](CO)O2)cc1F [Emtricitabine],111%
6,Cc1cc(OCc2nnc(SC3CCCC3)n2-c2cccnc2)ccc1-c1ccc(S(C)(=O)=O)cc1,96.7%
7,CO[C@@H](C(=O)N1Cc2[nH]nc(NC(=O)c3ccc(N4CCN(C)CC4)cc3)c2C1)c1ccccc1,122%
8,CC1CCN(CC[C@H]2CCCN2S(=O)(=O)c2cccc(O)c2)CC1,108%
9,O=C(/C=C\n1cnc(-c2cc(C(F)(F)F)cc(C(F)(F)F)c2)n1)NNc1cnccn1,109%
10,CC1=C(C(=O)OC(C)C)C(c2cccc([N+](=O)[O-])c2)C(C(=O)OC2CN(C(c3ccccc3)c3ccccc3)C2)=C(N)N1 (stereo unspecified) [azelnidipine],111%
11,COc1cc2nc(N3CCN(C(=O)C4COc5ccccc5O4)CC3)nc(N)c2cc1OC (stereo unspecified) [Doxazosin-mesylate],105%
12,CC(=O)Nc1cccc(N2C(=O)N(C3CC3)C(=O)C3C(Nc4ccc(I)cc4F)N(C)C(=O)C(C)C32)c1 (stereo unspecified),140%
13,COc1ccc(C2=N[C@@H](c3ccc(Cl)cc3)[C@@H](c3ccc(Cl)cc3)N2C(=O)N2CCNC(=O)C2)c(OC(C)C)c1 [Nutlin-3],90.4%
14,CN1CC(=O)N2[C@H](c3ccc4c(c3)OCO4)c3[nH]c4ccccc4c3C[C@@H]2C1=O [Tadalafil(Cialis)],94.8%
15,C[N+]1(C)CCC(=C(c2ccccc2)c2ccccc2)CC1 [diphemanil-methylsulfate],110%
16,c1ccc(-c2[nH]ncc2-c2ccnc3ccccc23)nc1,101%
17,Cn1cnc(N)c2ncnc1-2 [3-methyladenine],111%
18,Cc1cc([C@@H](C)Nc2ccccc2C(=O)O)c2nc(N3CCOCC3)cc(=O)n2c1,94.8%
19,CN1CCN(C2CCN(C(=O)Nc3cc(Oc4ccc(NC(=O)C5(C(=O)Nc6ccc(F)cc6)CC5)c(F)c4)ccn3)CC2)CC1 [golvatinib-e7050],125%

row,Structure (SMILES),normalized SmoIP GFP fluorescence
1,CC(C)N(CCC(=O)c1ccc2ccccc2c1)Cc1ccccc1,119%
2,COCCc1ccc(OCC(O)CNC(C)C)cc1 (stereo unspecified) [metoprolol-tartrate],138%
3,OC[C@@H](O)CN1CCN(c2ccccc2)CC1 [levodropropizine],94.5%
4,CCS(=O)(=O)c1cccc(-c2cc(C(=O)NC3CCN(C)CC3)c(C)c3[nH]c4ncc(C)cc4c23)c1,103%
5,N#Cc1ccc(C(c2ccc(C#N)cc2)n2cncn2)cc1 [Letrozole],98.8%
6,O=C1c2ccc(Nc3ccc(F)cc3F)cc2CCc2ccc(OC[C@H](O)CO)cc21 [skepinone-l],101%
7,CN1[C@@H]2CC[C@H]1C[C@@H](OC(c1ccccc1)c1ccccc1)C2 [benztropine-mesylate],113%
8,CC(C(=O)O)c1ccc2c(c1)CC(=O)c1ccccc1S2 (stereo unspecified) [zaltoprofen],111%
9,CC(C)c1nc(CN(C)C(=O)N[C@@H](CCN2CCOCC2)C(=O)N[C@H](CC[C@H](Cc2ccccc2)NC(=O)OCc2cncs2)Cc2ccccc2)cs1 [cobicistat-gs-9350],113%
10,CCNC(=O)[C@H]1O[C@@H](n2cnc3c(N)nc(NCCc4ccc(CCC(=O)O)cc4)nc32)[C@H](O)[C@@H]1O,148%
11,CC(C)(C#N)c1ccc(N2C(=O)OCc3cnc4ccc(-c5cnc6ccccc6c5)cc4c32)cc1,148%
12,Oc1ccc(-c2nc(-c3ccc(F)cc3)c(-c3ccncc3)[nH]2)cc1,99.3%
13,O=C(O)c1ccc(Nc2ncc3c(n2)-c2ccc(Cl)cc2C(c2c(F)cccc2F)=NC3)cc1,271%
14,CC(C)N(CCCNC(=O)Nc1ccc(C(C)(C)C)cc1)C[C@H]1O[C@@H](n2ccc3c(N)ncnc32)[C@H](O)[C@@H]1O,106% and 111%
15,CC(C)C[C@H](NC(=O)[C@H]1O[C@@H]1C(=O)O)C(=O)NCCCCN=C(N)N,129%
16,O=C(NCc1ccc(Oc2ccccc2)cc1)c1nc(-c2cc(Br)c(O)c(Br)c2)no1 [iowh032],117%
17,c1ccc2c(CCNc3ccc(Nc4ccncc4)cc3)c[nH]c2c1,106%
18,O=C(CCCCCCNC(=O)c1cnc(N(c2ccccc2)c2ccccc2)nc1)NO [rocilinostat-acy-1215],114%
19,O=C(Nc1ccc(-c2ccnc(Nc3ccc(N4CCOCC4)cc3)n2)cc1)C1CCCN1 (stereo unspecified),121%

# Same assay, conditions: stimulation: mock conditioned medium (-Hh); compound concentration: 2 uM; 24 h
row,Structure (SMILES),normalized SmoIP GFP fluorescence
1,FC(F)c1nc2ccccc2n1-c1nc(N2CCOCC2)nc(N2CCOCC2)n1,-6.73%
2,Cc1ccc(Nc2nccc(N(C)c3ccc4c(C)n(C)nc4c3)n2)cc1S(N)(=O)=O [Pazopanib-Hydrochloride],-4.53%
3,CC(C)(C)c1cc(NC(=O)Nc2ccc(-c3cn4c(n3)sc3cc(OCCN5CCOCC5)ccc34)cc2)no1,8.79%
4,O=C(NC(NC(=S)Nc1ccc(F)c([N+](=O)[O-])c1)C(Cl)(Cl)Cl)C(c1ccccc1)c1ccccc1 (stereo unspecified),0.815%
5,Nc1nc(=O)n([C@@H]2CS[C@H](CO)O2)cc1F [Emtricitabine],-14.7%
6,Cc1cc(OCc2nnc(SC3CCCC3)n2-c2cccnc2)ccc1-c1ccc(S(C)(=O)=O)cc1,13.7%
7,CO[C@@H](C(=O)N1Cc2[nH]nc(NC(=O)c3ccc(N4CCN(C)CC4)cc3)c2C1)c1ccccc1,12.4%
8,CC1CCN(CC[C@H]2CCCN2S(=O)(=O)c2cccc(O)c2)CC1,1.21%
9,O=C(/C=C\n1cnc(-c2cc(C(F)(F)F)cc(C(F)(F)F)c2)n1)NNc1cnccn1,1.33%
10,CC1=C(C(=O)OC(C)C)C(c2cccc([N+](=O)[O-])c2)C(C(=O)OC2CN(C(c3ccccc3)c3ccccc3)C2)=C(N)N1 (stereo unspecified) [azelnidipine],-1.23%
11,COc1cc2nc(N3CCN(C(=O)C4COc5ccccc5O4)CC3)nc(N)c2cc1OC (stereo unspecified) [Doxazosin-mesylate],8.14%
12,CC(=O)Nc1cccc(N2C(=O)N(C3CC3)C(=O)C3C(Nc4ccc(I)cc4F)N(C)C(=O)C(C)C32)c1 (stereo unspecified),-4.08%
13,COc1ccc(C2=N[C@@H](c3ccc(Cl)cc3)[C@@H](c3ccc(Cl)cc3)N2C(=O)N2CCNC(=O)C2)c(OC(C)C)c1 [Nutlin-3],2.11%
14,CN1CC(=O)N2[C@H](c3ccc4c(c3)OCO4)c3[nH]c4ccccc4c3C[C@@H]2C1=O [Tadalafil(Cialis)],-0.265%
15,C[N+]1(C)CCC(=C(c2ccccc2)c2ccccc2)CC1 [diphemanil-methylsulfate],-3.62%
16,c1ccc(-c2[nH]ncc2-c2ccnc3ccccc23)nc1,0.247%
17,Cn1cnc(N)c2ncnc1-2 [3-methyladenine],-4.89%
18,Cc1cc([C@@H](C)Nc2ccccc2C(=O)O)c2nc(N3CCOCC3)cc(=O)n2c1,-5.22%
19,CN1CCN(C2CCN(C(=O)Nc3cc(Oc4ccc(NC(=O)C5(C(=O)Nc6ccc(F)cc6)CC5)c(F)c4)ccn3)CC2)CC1 [golvatinib-e7050],12.5%

row,Structure (SMILES),normalized SmoIP GFP fluorescence
1,CC(C)N(CCC(=O)c1ccc2ccccc2c1)Cc1ccccc1,-19%
2,COCCc1ccc(OCC(O)CNC(C)C)cc1 (stereo unspecified) [metoprolol-tartrate],-9.85%
3,OC[C@@H](O)CN1CCN(c2ccccc2)CC1 [levodropropizine],-2.93%
4,CCS(=O)(=O)c1cccc(-c2cc(C(=O)NC3CCN(C)CC3)c(C)c3[nH]c4ncc(C)cc4c23)c1,-25.2%
5,N#Cc1ccc(C(c2ccc(C#N)cc2)n2cncn2)cc1 [Letrozole],-1.88%
6,O=C1c2ccc(Nc3ccc(F)cc3F)cc2CCc2ccc(OC[C@H](O)CO)cc21 [skepinone-l],-4.13%
7,CN1[C@@H]2CC[C@H]1C[C@@H](OC(c1ccccc1)c1ccccc1)C2 [benztropine-mesylate],-0.662%
8,CC(C(=O)O)c1ccc2c(c1)CC(=O)c1ccccc1S2 (stereo unspecified) [zaltoprofen],-1.97%
9,CC(C)c1nc(CN(C)C(=O)N[C@@H](CCN2CCOCC2)C(=O)N[C@H](CC[C@H](Cc2ccccc2)NC(=O)OCc2cncs2)Cc2ccccc2)cs1 [cobicistat-gs-9350],0.474%
10,CCNC(=O)[C@H]1O[C@@H](n2cnc3c(N)nc(NCCc4ccc(CCC(=O)O)cc4)nc32)[C@H](O)[C@@H]1O,-8.77%
11,CC(C)(C#N)c1ccc(N2C(=O)OCc3cnc4ccc(-c5cnc6ccccc6c5)cc4c32)cc1,28.4%
12,Oc1ccc(-c2nc(-c3ccc(F)cc3)c(-c3ccncc3)[nH]2)cc1,-1.34%
13,O=C(O)c1ccc(Nc2ncc3c(n2)-c2ccc(Cl)cc2C(c2c(F)cccc2F)=NC3)cc1,46.7%
14,CC(C)N(CCCNC(=O)Nc1ccc(C(C)(C)C)cc1)C[C@H]1O[C@@H](n2ccc3c(N)ncnc32)[C@H](O)[C@@H]1O,-4.13% and -1.12%
15,CC(C)C[C@H](NC(=O)[C@H]1O[C@@H]1C(=O)O)C(=O)NCCCCN=C(N)N,-3.72%
16,O=C(NCc1ccc(Oc2ccccc2)cc1)c1nc(-c2cc(Br)c(O)c(Br)c2)no1 [iowh032],20%
17,c1ccc2c(CCNc3ccc(Nc4ccncc4)cc3)c[nH]c2c1,10.7%
18,O=C(CCCCCCNC(=O)c1cnc(N(c2ccccc2)c2ccccc2)nc1)NO [rocilinostat-acy-1215],6.2%
19,O=C(Nc1ccc(-c2ccnc(Nc3ccc(N4CCOCC4)cc3)n2)cc1)C1CCCN1 (stereo unspecified),2.12%
